Lmaj promast: Leishmania major promastigote growth inhibition; Leishmania major promastigotes, resazurin fluorescence viability; inhibition, % at 10 µM; hit rate 9% among 200,000; AID 1063; in the data active means inhibition above about 50%;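 further: promastigotes grown with compound for 44 hours at 28 °C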
Arbovirus inh: arbovirus infection inhibition; arbovirus infection cell-based antiviral screen; inhibition, % at 10 µM; hit rate 0.37% among 200,000; in the data active means inhibition above about 30%
CHOP inh: CHOP inhibition in unfolded protein response. inhibition, % at 10 µM. CHO-K1 CHOP-promoter luciferase, tunicamycin-induced, 15-18 h. AID 2732. hit rate 3.8% among 220,000;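 active means compounds that reduced the stress-induced luciferase reporter signal by more than about 70% of percent inhibition, limit read from the data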;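 further: 0% = tunicamycin plus vehicle and 100% = wells without tunicamycin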
WT yeast gro inh: growth inhibition of WT yeast, mitochondrial fusion screen. mitochondrial fusion phenotypic screen, WT strain. hit rate 2.1% among 190,000. AID 1362. inhibition, % at 10 µM; in the data active means inhibition above about 58%; tested in S. cerevisiae
Starred values were filed as active, the others as inactive. Compounds with a hit are over-represented: about 12% of the library has one in this group of screens.

For O=C(C1CC(c2ccccc2O)=NO1)N1CCC2(CC1)OCCO2 (stereo not drawn) the results were Lmaj promast 0, Arbovirus inh 4, CHOP inh -12 and WT yeast gro inh -28.
COc1cc2c3cc1Oc1cc(ccc1O)C[C@@H]1c4c(cc(OC)c(O)c4Oc4ccc(cc4)C[C@H]3N(C)CC2)CCN1C was read as Lmaj promast 100*, Arbovirus inh -42, CHOP inh 21 and WT yeast gro inh -9.
Screening COC[C@H]1OC(=O)c2coc3c2[C@@]1(C)C1=C(C3=O)C2CCC(=O)[C@@]2(C)C[C@H]1OC(C)=O (stereo partly drawn) returned CHOP inh -11.
CCCCCn1c(=O)c(C(=O)Nc2ccncc2)c(O)c2ccccc21 was read as Arbovirus inh -12 and WT yeast gro inh 17.
`CC1(C)C2SCC(=O)N2CCN1CC(=O)NN` (stereo not drawn) gave CHOP inh 84*.
Screening C=CCN1C(=O)NC(=O)C(CCc2ccncc2)(CCc2ccncc2)C1=O returned Lmaj promast -5, Arbovirus inh 5, CHOP inh 1 and WT yeast gro inh -10.
CN1CC(C(=O)c2ccc(Cl)cc2)C(c2ccc(N(C)C)cc2)C1 (stereo not drawn) was read as Lmaj promast 34, Arbovirus inh -6, CHOP inh 3 and WT yeast gro inh 16.
For CC(C)(C)n1cc(C(=O)c2ccccc2)cc1-c1ccccc1 the results were CHOP inh 20.
Screening CCC(C)n1c(O)c(/C=N/NC(=O)c2ccncc2)c(=O)[nH]c1=S (stereo not drawn) returned Lmaj promast 100*, Arbovirus inh 26, CHOP inh 45 and WT yeast gro inh 4.
For CNC(C(=O)c1ccccc1)C(OC(C)=O)c1cccc([N+](=O)[O-])c1 (stereo not drawn) the results were CHOP inh 3.
Screening CCOC(=O)Cc1csc(NC(=O)c2c(O)c3ccccc3n(CCC(C)C)c2=O)n1 returned Lmaj promast 29, Arbovirus inh 16, CHOP inh 89* and WT yeast gro inh -6.
For Cc1ccc(N2C(=O)NC(=O)C3(Cc4ccccc4N4CCN(c5ccccc5)CC43)C2=O)cc1 (stereo not drawn) the results were Lmaj promast 1, Arbovirus inh 2, CHOP inh 70* and WT yeast gro inh 10.
`O=C1C2CCN(CC2)[C@@H]1Cc1ccc2ccccc2c1O` gave Lmaj promast 99*, Arbovirus inh 14, CHOP inh 11 and WT yeast gro inh 11.
`CN1CCc2c(C#N)c(Cl)nc(Cl)c2C1` gave Lmaj promast -1, Arbovirus inh 8, CHOP inh 2 and WT yeast gro inh -2.
Screening Nc1c(C(=O)NCCc2ccccc2)c2nc3ccccc3nc2n1CCN1CCOCC1 returned Lmaj promast 24, Arbovirus inh -32, CHOP inh 88* and WT yeast gro inh 3.
CSc1ncc(/C=C2/C(=O)NC(=O)N(c3ccc(C)cc3)C2=O)cn1 was read as Lmaj promast 0, Arbovirus inh 3, CHOP inh -4 and WT yeast gro inh 7.
CN1CCC(O)(c2ccc(Cl)cc2)C(C(=O)c2ccc(Cl)cc2)C1 (stereo not drawn) was read as Lmaj promast 86*, Arbovirus inh -3, CHOP inh -13 and WT yeast gro inh 30.
CCC(C)C1NC(=O)C(C(C)=O)=C1O (stereo not drawn) was read as CHOP inh 10.
Screening CCCCC(=O)N/N=C/c1c(O)n(C2CC2)c(=S)[nH]c1=O returned Lmaj promast 98*, Arbovirus inh 3, CHOP inh 43 and WT yeast gro inh 6.
Screening Cc1cc(Cl)ccc1C(=O)C1CCCN(C2CCSCC2)C1 (stereo not drawn) returned Lmaj promast 85*, Arbovirus inh 12, CHOP inh 9 and WT yeast gro inh 14.
Cc1ccc(C(C)C)c(OCC(=O)N2CCN(Cc3nc4cc([N+](=O)[O-])ccc4n3C)CC2)c1 was read as Lmaj promast 97*, Arbovirus inh 8, CHOP inh 34 and WT yeast gro inh 46.
Screening CC(C)CN1CCN(Cc2c(F)cccc2Cl)CC1CCO (stereo not drawn) returned Lmaj promast 7, Arbovirus inh 0, CHOP inh 8 and WT yeast gro inh 1.
O=C1NC(=O)C(=Cc2ccc(-c3ccccc3[N+](=O)[O-])o2)C(=O)N1 was read as CHOP inh 95*.
`NC(=NCCC[C@H](N)C(=O)O)N[N+](=O)[O-]` gave CHOP inh 0.
For COc1ccc(CN2CCN(c3ccccc3)CC2)c(C)c1C the results were Lmaj promast 8, Arbovirus inh -1, CHOP inh 80* and WT yeast gro inh 17.
For COc1cc(OC)c2c(c1)OCC1CON(C)C21 (stereo not drawn) the results were Lmaj promast -4, Arbovirus inh 5, CHOP inh 1 and WT yeast gro inh -10.
CCCn1c(C)c(C(=O)c2ccc3ccccc3c2)c2ccccc21 was read as CHOP inh -18.
Screening C=CCN1C(=O)/C(=C/c2cc(C)n(-c3ccccn3)c2C)C(=O)NC1=S returned Lmaj promast 96*, Arbovirus inh 5, CHOP inh -19 and WT yeast gro inh -8.
COc1ccc2ccc(O)c(CN3CC=C(c4ccccc4)CC3)c2c1 was read as Lmaj promast 8, Arbovirus inh 30*, CHOP inh 19 and WT yeast gro inh 61*.
O=C(CN1C2CCC1CC(O)(c1cccnc1)C2)Nc1ccc2c(c1)OCO2 (stereo not drawn) was read as Lmaj promast 90*, Arbovirus inh -2, CHOP inh -13 and WT yeast gro inh -6.
COc1ccc2c(CN3CC=C(c4ccccc4)CC3)cc(=O)oc2c1 was read as Lmaj promast 8, Arbovirus inh 2, CHOP inh 12 and WT yeast gro inh 37.
CN1CCN(c2nc3ccccn3c(=O)c2C=C2C(=O)N(C)C(=O)N(C)C2=O)CC1 was read as Lmaj promast -6, Arbovirus inh -2, CHOP inh 7 and WT yeast gro inh 4.
O=P1(NCCCn2cc[n+](Cc3nc4ccccc4[nH]3)c2)C=C(c2ccccc2)OC(c2ccccc2)=C1 was read as CHOP inh 0.
For CCC(C)n1c(O)c(/C=N/Nc2ccccc2)c(=O)[nH]c1=S (stereo not drawn) the results were Lmaj promast 81*, Arbovirus inh -33, CHOP inh 5 and WT yeast gro inh 52.
Cc1ccccc1C(O)(Cc1ccccc1)C1CN2CCC1CC2 (stereo not drawn) was read as Lmaj promast 98*, Arbovirus inh -41, CHOP inh -35 and WT yeast gro inh -5.
Screening CC(N)c1cccc(Cl)c1Cl (stereo not drawn) returned CHOP inh -4.
For O=C(c1ccc(C(F)(F)F)cc1)C1CCCN(C2CCSCC2)C1 (stereo not drawn) the results were Lmaj promast 92*, Arbovirus inh 1, CHOP inh 27 and WT yeast gro inh 6.
